We go through three compounds from PubChem BioAssay.

The nature of test [1]: signal quenchers or enhancers, Cy5 substrate/SSB – biochemical, NIH Clinical Collection, E. coli SSB, artefact control for HCV NS3 helicase inhibitor project (AID 743268). The note with it: Cy5-oligo bound E. coli SSB, fluorescence interference.
The subject of test [2] is Hepatitis C virus NS3 helicase. In words: blockers of NS3h binding to DNA – biochemical, fluorescence polarization, NIH Clinical Collection, primary screen (AID 743270). Conditions: NS3 helicase binding to Cy5-dT15 DNA, stronger effect = higher value, concentration not given here.
For test [3], the target named is Single-stranded DNA-binding protein (Escherichia coli (strain K12)) (UniProt P0AGE0). In words: SSB-ssDNA binding inhibitors – biochemical, fluorescence polarization, NIH Clinical Collection, counter-screen for HCV NS3 helicase inhibitor project (AID 743271; in the data active = inhibition above about 28%). Conditions: E. coli SSB-DNA binding, stronger effect = higher value, concentration not given here.
Test [4] in a line: compounds distorting NS3 helicase fluorescence signal – biochemical, NIH Clinical Collection, artefact control for HCV NS3 helicase inhibitor project (AID 743272).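 Note: HCV NS3 helicase with a Cy5 labelled single stranded DNA probe.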 The note with it: fluorescence interference counterscreen, HCV NS3 helicase assay; stronger effect = lower value. A general note: A counterscreen serves to expose hits that act by an unwanted route or on another target.
Test [5] can be described thus: Wnt pathway potentiators raising nuclear beta-catenin – imaging, WNT3A-conditioned medium, mouse C2C12, NPC library, primary screen (AID 1117326; in the data active = nuclear beta-catenin stimulation mostly above about 4.2%, no sharp cut-off; inactive = mostly below about 10%). The note with it: stronger effect = higher value.
The nature of test [6]: stimulators of insulin release from INS-1E, primary screen, cell-based, 5 mM glucose, NPC library (AID 1117329;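 active = compound raises insulin release from rat beta cells at 5 mM glucose, no numeric limit stated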). The note with it: rat INS-1E insulin secretion, at 10 µM, stronger effect = higher value.
A short description of test [7]: growth inhibition of GSK3B-pretreated HCT116 cells – cell-based, CellTiter-Glo, 0.2 to 20 µM (AID 1117336;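 active = compounds lowering colon cancer cell viability after pretreatment blocking the GSK3B kinase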). The note with it: HCT116 viability after GSK3B inhibitor, at 20 µM, stronger effect = higher value.
Test [8] in a line: inhibition of endothelial tube formation, primary screen, imaging, VEGF stimulated, CD31 staining, tube area, NPC library (AID 1117340;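 active = compound that reduces growth-factor-driven endothelial tube area in a mixed cell culture, no cutoff stated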). The note with it: VEGF-stimulated ADSC/ECFC co-culture, at 10 µM, stronger effect = higher value.
Test [9] can be described thus: GLP1 release stimulators, primary, NCI-H716, NPC library (AID 1117341;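 active = compound raises GLP1 secretion from the human gut endocrine cells, with no numeric limit stated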). Conditions: NCI-H716 cells, at 10 µM, stronger effect = higher value.
The nature of test [10]: HCT116 colon cancer cell growth inhibition, primary screen, CellTiter-Glo luminescence, NPC library (AID 1117342;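 active = compounds that lower survival of HCT116 colon cancer cells in the luminescence readout, no numeric limit stated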). The note with it: at 20 µM (top of the series). In general terms: ATP-based viability assays read luminescence as a measure of living cells.
Test [11] is described as follows: reduced SW480 viability measured with CellTiter-Glo, NPC library, primary (AID 1117343;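 active = compounds that lower viability of the colon cancer cells in the luminescence readout, with no numeric limit stated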). The note with it: CellTiter-Glo luminescence; at 20 µM (top of the series).
Test [12] in a line: NPC library primary testing for decreased DLD-1 cell viability via CellTiter-Glo (AID 1117346;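 active = compounds that lower survival of DLD-1 colon cancer cells in the luminescence readout, no cutoff given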). The note with it: DLD-1 viability, CellTiter-Glo luminescence; at 20 µM (top of the series).
For test [13], the target named is 6-phosphogluconate dehydrogenase, decarboxylating (Homo sapiens) (UniProt P52209). Nature of the test: inhibition of human phosphogluconate dehydrogenase – biochemical, recombinant enzyme, NADPH absorbance, primary screen (AID 1159550;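 active = at least 20% inhibition of 6-phosphogluconate dehydrogenase activity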). The note with it: recombinant 6PGD, NADPH absorbance 341 nm; at 10 µM; stronger effect = higher value.
Test [14] can be described thus: viability loss with induced miR-34 in A549 – imaging, A549 dox-inducible miR-34, nuclei and caspase counts, primary screen (AID 1347080;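 active = compounds whose cell count with miR-34 switched on is under 0.7 times the count with it off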). The note with it: A549 miR-34 inducible, Hoechst nuclei count, 48 h.
Test [15] can be described thus: MELAS cybrid and Rieske KO viability enhancers – cell-based, MELAS cybrids, Rieske KO mouse fibroblasts, CellTiter-Glo, primary screen (AID 1508586;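 active = mean z-score across replicates of 1.96 or higher in either the MELAS or the Rieske mutant cell line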;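 note: z relative to plate mean and SD of compound and empty wells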). Conditions: low glucose.
For test [16], the target named is NAD(+) hydrolase SARM1 (Homo sapiens) (UniProt Q6SZW1). Nature of the test: blocking NAD cleavage by SARM1 SAM-TIR – cell lysate, NAD-Glo luminescence (AID 1508614;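 active = compound whose remaining NAD level is above about 45 nM, limit read from the data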;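 note: higher remaining NAD means stronger inhibition of SARM1 NADase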). The note with it: SAM-TIR HEK293T lysate NADase, at 1 µM, stronger effect = higher value.
For test [17], the target named is Mitogen-activated protein kinase 7 (Homo sapiens) (UniProt Q13164). In words: Gal4-ERK5 driven luciferase induction – cell-based, HTS, primary screen (AID 1508626;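 active = luciferase signal above three times the same-plate solvent-only control wells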;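 note: luciferase driven by Gal4-ERK5 fusion binding five Gal4 sites before minimal TATA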). The note with it: HeLa Gal4-ERK5 transactivation, 18 h, at 5 µM, stronger effect = higher value.
Another test has as its system F380Y. Nature of the test: BK channel mutant inhibitors and activators – cell-based, U2OS BacMam, thallium flux, beta subunits, selectivity assay, profiling panel (AID 1259406;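 active = thallium flux through the channel raised or lowered by more than 3 SD from vehicle-only wells, actives on both sides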;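 note: initial slope of Thallos dye fluorescence rise after thallium is added; log ratio against the mean of 0.3% DMSO vehicle wells on the same plate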). Conditions: U2OS BacMam BK variants, at 30 µM.
Test [18] can be described thus: P. berghei load reduction in hepatocytes – cell-based, HepG2, luciferase luminescence, HepG2 viability, primary screen (AID 624349; in the data active = parasite load remaining mostly below about 12%, no sharp cut-off; inactive = mostly above about 10%;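 note: 100% = mean of DMSO negative control wells on the same plate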). The note with it: P. berghei liver stage in HepG2, luciferase luminescence, concentration not given here; parasite load remaining: stronger effect = lower value; viability: measured here: HepG2 viability without parasites.
A short description of test [19]: EMT-state selective cytotoxicity in co-culture – imaging, PC-3E GFP, TEM4-18 mCherry, primary screen (AID 1345086;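 active = compounds killing one labelled cell type while sparing the other, by normalised counts and ratio limits, not self-fluorescent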;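 note: cells exposed to compound for 72 h before imaging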;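 for red/green cell ratio (normalised): normalised mesenchymal count divided by normalised epithelial count so high means epithelial killing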). The note with it: PC-3E GFP / TEM4-18 mCherry co-culture, imaging cell counts, at 1 µM.
The mark [20] stands for this setting: stronger effect = lower value, cell number ratio, induced over uninduced.
[21] abbreviates: measured here: relative caspase fold change +Dox/-Dox.
The mark [22] stands for this setting: measured here: total cells with miR-34 induction, stronger effect = lower value.
Where [23] appears, read: measured here: total cells without miR-34 induction.
Setting [24] is: MELAS cybrid survival, CellTiter-Glo 48 h, stronger effect = higher value.
The mark [25] stands for this setting: Rieske KO mouse fibroblast survival, CellTiter-Glo 72 h.

Structures are written as SMILES. Several values for one entry are separate records, joined by “and”; a condition that tells them apart may be missing. Equal entries are not always repeated. Activity calls are given as the source filed them. Unless noted, the rule behind the calls is not given here.

Sequence of 6-phosphogluconate dehydrogenase, decarboxylating (Homo sapiens) (P52209 whole entry, looked up): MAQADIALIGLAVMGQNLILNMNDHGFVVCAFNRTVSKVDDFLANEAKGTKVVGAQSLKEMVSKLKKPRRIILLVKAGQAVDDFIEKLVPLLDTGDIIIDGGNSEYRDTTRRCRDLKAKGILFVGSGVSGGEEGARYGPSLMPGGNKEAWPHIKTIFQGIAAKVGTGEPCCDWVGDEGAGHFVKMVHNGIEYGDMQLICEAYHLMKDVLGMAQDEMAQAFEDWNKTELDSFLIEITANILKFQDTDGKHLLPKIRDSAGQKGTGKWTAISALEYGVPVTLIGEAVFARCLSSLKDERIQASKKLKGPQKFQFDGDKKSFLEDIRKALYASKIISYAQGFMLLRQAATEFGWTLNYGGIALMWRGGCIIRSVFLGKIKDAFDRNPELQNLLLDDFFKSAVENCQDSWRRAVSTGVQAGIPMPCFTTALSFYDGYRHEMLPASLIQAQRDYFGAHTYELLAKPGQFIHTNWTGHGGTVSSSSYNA
Sequence of NAD(+) hydrolase SARM1 (Homo sapiens) (Q6SZW1 whole entry, looked up, the tested form may be a part): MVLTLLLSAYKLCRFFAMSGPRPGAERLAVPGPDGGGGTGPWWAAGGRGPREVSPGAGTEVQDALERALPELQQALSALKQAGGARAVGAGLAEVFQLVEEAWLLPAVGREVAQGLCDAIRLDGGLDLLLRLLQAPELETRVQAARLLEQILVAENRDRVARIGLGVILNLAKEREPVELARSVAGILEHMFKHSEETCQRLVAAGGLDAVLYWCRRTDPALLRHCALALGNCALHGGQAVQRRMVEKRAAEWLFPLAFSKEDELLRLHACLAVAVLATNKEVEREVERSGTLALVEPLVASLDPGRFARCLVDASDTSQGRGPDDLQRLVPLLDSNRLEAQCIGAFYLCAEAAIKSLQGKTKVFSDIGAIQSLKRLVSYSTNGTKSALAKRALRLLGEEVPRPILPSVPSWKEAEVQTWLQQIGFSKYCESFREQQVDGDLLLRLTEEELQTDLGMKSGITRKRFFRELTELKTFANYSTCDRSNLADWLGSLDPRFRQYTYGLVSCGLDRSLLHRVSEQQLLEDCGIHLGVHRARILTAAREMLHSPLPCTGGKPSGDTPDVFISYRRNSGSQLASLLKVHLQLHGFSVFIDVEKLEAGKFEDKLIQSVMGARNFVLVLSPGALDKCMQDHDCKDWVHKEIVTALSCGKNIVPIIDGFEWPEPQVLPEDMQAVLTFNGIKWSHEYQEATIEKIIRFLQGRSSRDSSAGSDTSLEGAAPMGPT
Sequence of Mitogen-activated protein kinase 7 (Homo sapiens) (Q13164 whole entry, looked up, the tested form may be a part): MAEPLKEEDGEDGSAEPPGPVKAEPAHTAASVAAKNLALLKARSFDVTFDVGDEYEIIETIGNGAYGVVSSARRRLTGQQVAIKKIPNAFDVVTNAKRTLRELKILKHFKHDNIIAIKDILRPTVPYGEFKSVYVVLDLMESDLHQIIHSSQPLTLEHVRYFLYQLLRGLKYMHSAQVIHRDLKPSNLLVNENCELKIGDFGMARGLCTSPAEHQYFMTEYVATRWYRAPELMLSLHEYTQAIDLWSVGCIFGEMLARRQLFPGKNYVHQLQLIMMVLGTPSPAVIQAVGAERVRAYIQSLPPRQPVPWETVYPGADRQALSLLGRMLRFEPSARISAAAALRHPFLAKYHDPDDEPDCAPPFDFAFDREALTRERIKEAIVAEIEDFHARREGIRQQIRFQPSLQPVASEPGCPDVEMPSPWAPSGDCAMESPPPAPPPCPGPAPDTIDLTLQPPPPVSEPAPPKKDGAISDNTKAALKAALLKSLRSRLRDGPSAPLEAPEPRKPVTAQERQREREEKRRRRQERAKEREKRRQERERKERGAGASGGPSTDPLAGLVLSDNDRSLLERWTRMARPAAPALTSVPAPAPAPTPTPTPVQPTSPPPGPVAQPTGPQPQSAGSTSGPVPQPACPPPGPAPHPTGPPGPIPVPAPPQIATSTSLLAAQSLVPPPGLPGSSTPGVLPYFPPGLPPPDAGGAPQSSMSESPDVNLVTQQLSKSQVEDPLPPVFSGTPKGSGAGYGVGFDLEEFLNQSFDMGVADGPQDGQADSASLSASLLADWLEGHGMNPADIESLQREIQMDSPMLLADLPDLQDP

Take `C[C@H]1C[C@@H]2[C@H]([C@@H](O)C[C@@]3(C)[C@H]2CC[C@]3(O)C(=O)CO)[C@@]2(C)C=CC(=O)C=C12`: the fluorescence ratio is 1.07 (inactive) in test [1] and 1.04 (inactive) in test [4]. Besides, the inhibition (in general, the change of the read-out against control, counted positive when it falls) is -1.36% (inactive) in test [2], 1.81% (inactive) in test [3] and 12.4% (inactive) in test [13]. Moreover, the nuclear beta-catenin stimulation in test [5] (at 10 µM) was -1.3% (inactive); in [5] (stimulation, at 2 µM), 0%. Further, the insulin secretion stimulation in test [6] is 2.2% (inactive). For the same compound, the viability decrease in test [7] is -8.4% (inactive). In [8], the tube area decrease was -6.1% (inactive). The GLP1 secretion stimulation in [9] is 1% (inactive). Further, in test [10], the inhibition of viability is 2.5% (inactive). Also, the viability decrease (inhibition) in [11] was 3.7% (inactive); in [12], -5% (inactive). Moreover, the fold change was 0.959 (inactive) and 0.809 (inactive) and 0.808 (inactive) in [14] (setting [20]); 0.739 and 1.35 and 1.33 in test [14] (setting [21]). Also, the cell count is 7180 and 6410 and 5950 in test [14] (setting [22]); 7490 and 7930 and 7360 in [14] (setting [23]). In addition, the z-score is 0.0891 (inactive) and -0.0037 (inactive) in test [15] (setting [24]); -0.286 and 1.09 in [15] (setting [25]). For the same compound, the remaining NAD in test [16] was 10 nM (inactive). The luciferase signal in [17] was 100 AU (inactive). In addition, the log fold change Tl+ flux with F380Y is 0.00302 (inactive).
In the case of `CC(C)C1CCC(C(=O)N[C@H](Cc2ccccc2)C(=O)O)CC1` (stereo not given in full), the parasite load remaining in test [18] is 83.5% (inactive) and 55.1% (inactive). Moreover, in test [18], the viability (commonly a read-out of living cells in per cent, often relative to untreated cells) is 68.8% and 167%. In addition, the figures for the fluorescence ratio in test [1] and in test [4] were 1.01 (inactive) and 0.74 (active), respectively. The inhibition in [2] was -0.4% (inactive); in test [3], 2.98% (inactive); in test [13], 0.904% (inactive). The nuclear beta-catenin stimulation in test [5] (at 10 µM) was -0.5% (inactive); in test [5] (stimulation, at 2 µM) it was 0.2%. Besides, in test [6], the insulin secretion stimulation was 49.4% (active). Further, the viability decrease in [7] is -22.6% (inactive). The tube area decrease in test [8] is -2.3% (inactive). Besides, the GLP1 secretion stimulation in [9] was 2.1% (inactive). Also, the inhibition of viability in [10] was -6.47% (inactive). For the same compound, the viability decrease (inhibition) was 1% (inactive) in test [11] and -23.8% (inactive) in [12]. Also, the fold change was 0.871 (inactive) in test [14] (setting [20]) and 1.37 in test [14] (setting [21]). Also, the cell count was 8810 in test [14] (setting [22]) and 10100 in test [14] (setting [23]). The z-score is -0.215 (inactive) and -1.18 (inactive) in test [15] (setting [24]); -0.618 and -0.816 in test [15] (setting [25]). In addition, the remaining NAD in [16] is 10 nM (inactive). Moreover, the luciferase signal in [17] is 80 AU (inactive). Further, in the test with F380Y, the log fold change Tl+ flux was -0.00809 (inactive).
On to `c1ccc(-c2ccc(C(c3ccccc3)n3ccnc3)cc2)cc1` (stereo not given), for which the fluorescence ratio was 1.01 (inactive) in test [1] and 1.04 (inactive) in test [4]. The inhibition is 12.3% (inactive) in test [2], 8.37% (inactive) in test [3] and 12.4% (inactive) in test [13]. Also, the nuclear beta-catenin stimulation in test [5] (at 10 µM) is -0.1% (inactive); in [5] (stimulation, at 2 µM), 0.5%. Besides, in test [6], the insulin secretion stimulation was 0.3% (inactive). Also, the viability decrease in [7] is 99.7% (active). Further, the tube area decrease in test [8] is 23.9% (inactive). In [9], the GLP1 secretion stimulation is 8.2% (inactive). The inhibition of viability in [10] is 101% (active). In addition, the viability decrease (inhibition) in [11] was 141% (active); in test [12], 104% (active). Besides, in [19] (actives lie on both sides, counts scaled to control wells, 1 = unselective), the red/green cell ratio (normalised) was 1.06 (inactive). Moreover, the normalised cell number in test [19] (measured here: epithelial PC-3E GFP cell survival) amounted to 0.98; in test [19] (measured here: mesenchymal TEM4-18 mCherry cell survival), 1.04. Further, the z-score was -0.456 (inactive) and -0.0732 (inactive) and 0.0643 (inactive) in test [15] (setting [24]); -0.196 and 0.568 and 0.472 in [15] (setting [25]). Moreover, in test [16], the remaining NAD was 10 nM (inactive). Besides, in test [17], the luciferase signal is 56 AU (inactive). For the same compound, in the test on F380Y, the log fold change Tl+ flux was -0.00418 (inactive).
